Experimental findings from PubChem BioAssay (NCATS) are described below.

Assay [1] has as its system MCC-26. The experiment in a line: qHTS assay to identify novel small-molecules to repurpose for Merkel cell carcinoma treatment (AID 1296009). Further: nearly all actives have a fitted effect of over 60% in size. As to conditions: MCC and control cell lines, CellTiter-Glo viability, 72 h; series mostly up to 46 µM. The gist of the method: (§1)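 Luminescence from CellTiter-Glo, read 10 min after addition at room temperature, reported viability following a 72 hr, 37 degree celsius treatment with NPC or MIPE compounds in titration; values normalized to plate controls.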
(qHTS replaces the single test concentration by a dilution series.)

Assay [2] relates to MKL-1. Described as above. As to conditions: MCC and control cell lines, CellTiter-Glo viability, 72 h; series mostly up to 46 µM. Summed up: as §1
Background: In ATP-based viability assays light output follows the ATP content of the culture.

Assay [3] relates to MKL-2. Described as above. As to conditions: MCC and control cell lines, CellTiter-Glo viability, 72 h; series mostly up to 46 µM. Summed up: as §1
In assay [4] the test system is NIH3T3. The description is as above. Conditions: MCC and control cell lines, CellTiter-Glo viability, 72 h; at 44.8 µM (top of the series) unless noted. Summed up:
as §1

The subject of assay [5] is UISO. Described as above. As to conditions: MCC and control cell lines, CellTiter-Glo viability, 72 h; series mostly up to 46 µM. Summed up:
as §1

Assay [6] concerns WaGa. The description is as above. Conditions: MCC and control cell lines, CellTiter-Glo viability, 72 h; series mostly up to 46 µM. The gist of the method: as §1
Assay [7] relates to C33A. The experiment in a line: Primary qHTS to identify gynecologic anti-cancer compounds using libraries of approved drugs and bioactive compounds (AID 1345084). Further: nearly all actives have a fitted effect of over 55% in size. Further: potency means the concentration at half of the fitted maximal effect. Conditions: Gynecologic cancer cell panel viability, ATPlite luminescence, 48 h; series mostly up to 57.5 µM. The gist of the method:
(§2)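 In this quantitative HTS, cell killing is estimated from loss of ATP-dependent luciferase light. Cells see five compound concentrations over a 48 h exposure.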

In assay [8] the test system is CASKI. The description is as above. As to conditions: Gynecologic cancer cell panel viability, ATPlite luminescence, 48 h; series mostly up to 57.5 µM. Summed up: as §2
Assay [9] deals with Es-2. Described as above. Conditions: Gynecologic cancer cell panel viability, ATPlite luminescence, 48 h; series mostly up to 57.5 µM. Summed up: as §2
Assay [10] relates to HeLa. The description is as above. As to conditions: Gynecologic cancer cell panel viability, ATPlite luminescence, 48 h; series mostly up to 57.5 µM. Summed up:
as §2

For assay [11], the system named is Hek293T. Described as above. Conditions: Gynecologic cancer cell panel viability, ATPlite luminescence, 48 h, control line for the selectivity index; series mostly up to 57.5 µM. Summed up: as §2
In assay [12] the test system is JEG-3. The description is as above. Conditions: Gynecologic cancer cell panel viability, ATPlite luminescence, 48 h; series mostly up to 57.5 µM. The gist of the method:
as §2

Assay [13] relates to OV90. Described as above. As to conditions: Gynecologic cancer cell panel viability, ATPlite luminescence, 48 h; series mostly up to 57.5 µM. Summed up: as §2
For assay [14], the system named is PA-1. The assay is described as above. As to conditions: Gynecologic cancer cell panel viability, ATPlite luminescence, 48 h; series mostly up to 57.5 µM. Summed up: as §2
Assay [15] deals with SKOV3. The description is as above. Conditions: Gynecologic cancer cell panel viability, ATPlite luminescence, 48 h; series mostly up to 57.5 µM. The gist of the method:
as §2

The test system of assay [16] is Tov-21-G. The assay is described as above. Conditions: Gynecologic cancer cell panel viability, ATPlite luminescence, 48 h; series mostly up to 57.5 µM. The gist of the method:
as §2

Assay [17] relates to Tov112D. The assay is described as above. Conditions: Gynecologic cancer cell panel viability, ATPlite luminescence, 48 h; series mostly up to 57.5 µM. Summed up:
as §2

A short description of assay [18]: Drug repurposing screens with cells derived from glioblastoma tumor samples (AID 1345199). Further: nearly all actives have a fitted effect of over 40% in size. As to conditions: GBM patient neurospheres viability, ATP luminescence, 48 h. The gist of the method: (§3)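 Primary testing used CD133+ neurospheres from four GBM patients, seven concentrations, 48 h exposure and ATP-based viability; confirmation added three slower-growing patient lines.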

Assay [19] concerns CAOV3. The experiment in a line: Primary qHTS to identify gynecologic anti-cancer compounds using libraries of approved drugs and bioactive compounds (AID 1345084). Further: nearly all actives have a fitted effect of over 55% in size. Further: potency means the concentration at half of the fitted maximal effect. As to conditions: Gynecologic cancer cell panel viability, ATPlite luminescence, 48 h; series mostly up to 57.5 µM. Summed up: as §2
Assay [20] concerns astro. The experiment in a line: Drug repurposing screens with cells derived from glioblastoma tumor samples (AID 1345199). Further: nearly all actives have a fitted effect of over 40% in size. Conditions: viability, ATP luminescence, 48 h; series mostly up to 45.9 µM. The gist of the method: as §3
[21] abbreviates: at 45.9 µM (top of the series), tumour line B.
The mark [22] stands for this setting: at 45.9 µM (top of the series), tumour line D.
The mark [23] stands for this setting: at 46 µM (top of the series), tumour line A.
[24] abbreviates: at 46.1 µM (top of the series), tumour line C.

Records with an inconclusive call do not appear. Values without a mark were called inactive. The source made the active and inactive calls. The call rests on the fitted dose curve; in most records, active means well fitted curve in the direction sought with a large enough effect; inconclusive means small, poorly fitted or top-dose-only effect, or another doubt; inactive means no such curve, though single readings can be large; an effect the other way counts as inactive or inconclusive.
On the % scale 0 is the no-effect control and ±100 the full control effect.

`Nc1ccc(C(=O)O)c(O)c1`: the Potency result in [1], in assay [2], in [3], in assay [5], in assay [6] and in assay [7] was “inactive” each time. The Potency result in assay [8], in assay [9], in [10], in assay [11], in assay [12] and in assay [13] was “inactive” throughout. For the same compound, the Potency entry in [14], in assay [15], in [16] and in [17] was “inactive” in each case. In addition, the compound was classed as inactive in [4]. The activity, negative = cell killing in assay [18] (setting [21]) is -5.49%; in [18] (setting [22]), 3.71%; in assay [18] (setting [23]), -9.87%; in [18] (setting [24]), -6.08%.

As to `Cc1c(N)c(=O)n(-c2ccccc2)n1C`, the Potency result in [1], in assay [2], in assay [3], in assay [5], in assay [6] and in [7] was “inactive” in each case. Besides, the Potency entry in assay [19], in [8], in [9], in [10], in assay [11] and in assay [12] was “inactive” each time. Moreover, the Potency entry in [13], in assay [14], in assay [15], in assay [16] and in assay [17] was “inactive” throughout. Moreover, the activity, negative = cell killing in assay [18] (at 20 µM (top of the series), tumour line C) was -1.09%; in assay [18] (at 21.2 µM (top of the series), tumour line B) it was -6%; in [18] (at 21.2 µM (top of the series), tumour line D) it was -16.4%; in [18] (at 21.3 µM (top of the series), tumour line A) it was -17.4%.

Turning to `Cc1ccc(O)c(-n2nc3ccccc3n2)c1`, the Potency result in assay [1], in [2], in [3], in assay [5], in [6] and in [7] was “inactive” throughout. Moreover, the Potency entry in [9], in assay [10], in assay [11], in assay [12], in assay [14] and in assay [15] was “inactive” each time. Further, the Potency entry in [16], in [17] and in assay [20] was “inactive” throughout. In assay [13], the Potency was 3.55 µM (active). Further, the activity, negative = cell killing is -17.2% in [18] (setting [21]), -17.5% in [18] (setting [22]) and -2.87% in [18] (setting [24]).

Regarding `O=C(O)c1ccccc1Nc1cccc(C(F)(F)F)c1`, the Potency result in assay [1], in assay [2], in assay [3], in [5], in assay [6] and in assay [7] was “inactive” throughout. For the same compound, the Potency result in assay [19], in [8], in [9], in assay [10], in [11] and in [12] was “inactive” each time. Besides, the Potency entry in [13], in [14], in assay [16] and in [17] was “inactive” in each case. The activity, negative = cell killing in assay [18] (setting [21]) is -9.13%; in assay [18] (setting [22]) it was -1.02%; in [18] (setting [23]) it was -4.14%; in assay [18] (setting [24]), -6.5%.

Turning to `CC(=O)c1ccc(OCC(=O)N2CCCCC2)cc1`, the Potency result in [1], in assay [2], in assay [3], in assay [5], in assay [6] and in assay [7] was “inactive” in each case. In addition, the Potency result in assay [19], in assay [8], in [9], in [10], in [11] and in [12] was “inactive” each time. In addition, the Potency entry in assay [13], in assay [14], in assay [15], in assay [16], in assay [17] and in assay [20] was “inactive” in each case. Also, the result in assay [4] was inactive. Also, the activity, negative = cell killing is -9.55% in assay [18] (setting [21]), -17.5% in [18] (setting [22]), -29.4% in [18] (setting [23]) and -5.72% in assay [18] (setting [24]).
